Pol eta inh = inhibitors of human DNA polymerase eta. AID 588591. recombinant Pol eta, fluorescent DNA replication assay. Potency, µM (titrated, usually from 114 µM), for inactives: at the top dose activity change, negative = inhibition, actives largely listed as inhibitors. 390,000 tested, 1.2% active. Q9Y253; also: potency is read from the fitted curve at half-maximal effect; % is scaled to controls: 0 for no effect and ±100 for the full control effect
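Pol eta (10 nM) was preincubated with compounds for 15 min at room temperature, after which fluorescent replication substrate (50 nM final) was added to start the reaction. Fluorescence was read kinetically at 0 and 10 min.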
POLI inh = inhibitors of human DNA polymerase iota | Q9UNA4 | AID 588590 | Potency, µM (doses to about 115 µM), for the others: at the top dose activity, negative = inhibition, most hits filed as inhibitors | Pol iota fluorescent replication assay, 10 min | 390,000 tested, 1% active; also: potency is read from the fitted curve at half-maximal effect
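Fluorescent replication assay read twice, at 0 min and 10 min after adding 50 nM (final) substrate. Enzyme (10 nM) and compounds were first incubated 15 min at room temperature; enzyme-free buffer wells were negative controls.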
PI4K2A inh = PI4K2A (human) kinase inhibition. Q9BTU6. purified PI4K2A, ADP-Glo luminescence, 1 h; hits give low values. activity change, negative = inhibition, % at 76.9 µM. 420,000 tested, 0.13% active. AID 1346378; in the data active = activity change below about -50%; inconclusive = mostly about -30% to -49%;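 also: -100% = wells without enzyme as full effect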
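In this quantitative HTS, ADP production by PI4K2A was quantified luminescently after 1 h at ambient temperature; 100 microM adenosine served as plate-quality control.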
POLB inh = blocks human DNA polymerase beta activity | Pol beta primer extension/strand displacement, fluorescence kinetic | 340,000 tested, 1.3% active | Potency, µM (highest dose often 114 µM), inactives show at the highest dose activity change, negative = inhibition, usual class: inhibitors | AID 485314; also: potency is read from the fitted curve at half-maximal effect; % is scaled to controls: 0 for no effect and ±100 for the full control effect
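Human Pol beta at 10 nM; strand-displacement substrate 50 nM final. Compound exposure 15 min at room temperature before start, reaction 10 min at room temperature.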
PI5P4Ka inh = PI5P4K alpha (human) kinase inhibition; P48426; PI5P4Kalpha enzyme, ADP-Glo luminescence, 60 min; hits give low values; max response, %; 330,000 tested, 1.2% active; active = max response of -50% or lower; inconclusive = between -30% and -50%; inactive = -30% or higher; also: value at the top dose of about 77 µM; % is scaled to controls: 0 for no effect and ±100 for the full control effect
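qHTS, 1536-well: enzyme/substrate mix, compound by pin tool, 5 microM ATP final; RT 60 min; ADP-Glo reagents 1 (45 min) then 2 (30 min); luminescence.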
Pol kappa inh = blocks human DNA polymerase kappa activity | 400,000 tested, 0.53% active | purified Pol kappa, fluorescent DNA synthesis assay, 10 min | Potency, µM (series often up to 107 µM), for inactives: at the highest dose activity, negative = inhibition, usual class: inhibitors | Q9UBT6 | AID 588579; also: potency is read from the fitted curve at half-maximal effect; % is scaled to controls: 0 for no effect and ±100 for the full control effect
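Fluorescent qHTS in 1536-well format: enzyme (10 nM) and compound sat 15 min at room temperature before 50 nM substrate (final) was added. Signal taken at 0 and 10 min; no-enzyme buffer wells were negative controls.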
The depositor's hits bear a star; ! = not confirmed by another sample; [ ] = dose if it differs, or a comment. Sampled rows, rich in hits. Any-hit rate of the full collection: about 2.8%. Unless noted, calls follow the shape of the dose curve; as a rule, active = well fitted inhibition curve with a large enough effect; inconclusive = small, poorly fitted or top-dose-only effect, or another doubt; inactive = no such curve, though single readings can be large or run the other way.

O=C(Nc1nc2c(F)cccc2s1)c1ccco1 was read as Pol eta inh -10.0%, POLI inh 4.1%, PI4K2A inh -4.3, POLB inh 0.9%, PI5P4Ka inh -3.6 and Pol kappa inh 15.8%.
Screening CCCCN(CCCC)c1ccc(C(=O)c2ccccc2C(=O)O)c(O)c1 returned Pol eta inh -2.2%, POLI inh -43.2%, PI4K2A inh -2.7, POLB inh 89.1µM* and Pol kappa inh -5.7%.
CSc1nc(C)c2c(n1)N(c1ccc(F)cc1)CC2 was read as Pol eta inh -17.4%, POLI inh 14.4%, PI4K2A inh 1.7, POLB inh 39.8%, PI5P4Ka inh 6.3 and Pol kappa inh -12.6%.
Screening COc1cccc2c1C(=O)c1c(O)c3c(c(O)c1C2=O)C[C@@](O)(C(=O)CO)C[C@@H]3O[C@H]1C[C@H](N)[C@H](O)[C@H](C)O1 returned Pol eta inh 44.7µM*, POLI inh -10.4%, PI4K2A inh -24.1, POLB inh 8.91µM*, PI5P4Ka inh 0.5 and Pol kappa inh 26.7µM*!.
Screening COc1ccc(CN=C(C)c2c(C(F)(F)F)[nH]n(-c3nc4ccccc4s3)c2=O)cc1 returned Pol eta inh 0.6%, POLI inh 27.3%, PI4K2A inh -2.4, POLB inh -2.4% and Pol kappa inh 3.8%.
`CCN1/C(=C/c2ccc3cc(C)cc(C)c3[n+]2CC)Sc2cc(C)ccc21` gave Pol eta inh 79.4µM*, POLI inh -26.5%, PI4K2A inh -11.3, POLB inh 50.1µM*, PI5P4Ka inh inconclusive and Pol kappa inh -23.5%.
`O=Cc1cc(N=Nc2cccc(C(=O)O)c2)ccc1O` gave Pol eta inh inconclusive, POLI inh inconclusive, PI4K2A inh -12.4, POLB inh 35.5µM*, PI5P4Ka inh -79.0* and Pol kappa inh inconclusive.
For COc1ccc(S(=O)(=O)NCCc2sc(-c3ccccc3)nc2C)cc1F the results were Pol eta inh -15.4%, POLI inh 11.3%, PI4K2A inh -1.8, POLB inh 0.0% and Pol kappa inh -1.9%[60.1 µM].
O=S(c1cc(Cl)cc(Cl)c1O)c1cc(Cl)cc(Cl)c1O was read as PI4K2A inh -0.9, PI5P4Ka inh -50.7* and Pol kappa inh -3.3%[19.4 µM].
`CCOC(=O)N1CCN(/[N+]([O-])=N/OCOC)CC1` gave POLI inh 24.4% and Pol kappa inh 8.4%.
CC/C=C\[C@H](O)[C@H](O)C1=C(C)C(=O)[C@]2(O1)C(=O)N[C@@](OC)(C(=O)c1ccccc1)C2O (stereo partly drawn) was read as Pol eta inh 0.8%, POLI inh inconclusive, PI4K2A inh 4.6, POLB inh 35.5µM*, PI5P4Ka inh 0.0 and Pol kappa inh inconclusive.
Screening COc1cccc(Nc2ncc3nc(C)c(=O)n(CCC#N)c3n2)c1 returned Pol kappa inh -8.8%[60.1 µM].
`Cc1ccc(-n2c3nc(=O)n(C)c(=O)c-3cc3ccccc32)cc1` gave Pol eta inh 3.5%, POLI inh 24.1%, PI4K2A inh 5.2, POLB inh -12.5%, PI5P4Ka inh -1.4 and Pol kappa inh -2.0%.
Nc1ncnc2oc(-c3ccoc3)c(-c3ccco3)c12 was read as POLI inh 11.2µM* and Pol kappa inh 20µM*.
Screening O=S(=O)(O)c1cccc2cccc(Nc3ccccc3)c12 returned Pol eta inh 20µM*, POLI inh 28.2µM*, PI4K2A inh -22.1, PI5P4Ka inh inconclusive and Pol kappa inh inconclusive.
Cc1oc2ncn(C)c(=O)c2c1C(=O)N1CCN(c2ccc(Cl)cc2)CC1 was read as Pol eta inh -9.6%, POLI inh -12.7%, PI4K2A inh -1.4, POLB inh 3.4% and Pol kappa inh -13.5%.
Screening CCOCCOc1cc(NCc2ccccc2)c2ncn(C(C)C)c2c1 returned Pol eta inh -22.9%, POLI inh 35.5µM*, PI4K2A inh -9.7, PI5P4Ka inh -0.1 and Pol kappa inh -23.7%.
